The record followed here is PubChem BioAssay AID588689 (Southern Research Specialized Biocontainment Screening …, 2011).

The structures appear in SMILES notation. The whole screen tested about 340,000 compounds, of which about 1,000 (0.29%) were called active. Cut-off read from the data, not from the text of the source: inconclusive = inhibition above about 29% without an active follow-up result; inactive = below that. Not all results are given here. Measured potencies and affinities stand elsewhere.

For this experiment, the target named is Genome polyprotein (Dengue virus type 2 (strain 16681-PDK53)) (UniProt P29991). Kind of experiment: Dengue-2 NS5 methyltransferase inhibitors, primary screen, biochemical, confirmation dose response (AID 588689). The settings on record: Dengue-2 NS5 methyltransferase capping enzyme assay, at 25 µM, stronger effect = higher value.
Where [1] appears, read: measured here: pilot screen replicate inhibition.

Take `CCCCn1c(=O)c(C(=O)OCC)c(O)c2ccccc21`: the inhibition was 3.24% (inactive). In the case of `CCn1c(=O)c(-c2ccccc2)c(O)c2ccccc21`, the inhibition was 0% (inactive). On to `CCCCCn1c(=O)c(C(=O)OCC)c(O)c2ccccc21`, for which the inhibition is -0.68% (inactive). The same measure, in the same setting: the figure for `CCCCn1c(=O)c(-c2ccccc2)c(O)c2ccccc21` is -4.09% (inactive); for `O=C1C(=Cc2ccncc2)CCCc2ccccc21` it is -20.6% (inactive).

As to `O=C(NC(=S)N1CCCCCC1)c1cccc([N+](=O)[O-])c1`, the inhibition is -2.29% (inactive). `O=C(Cn1cc(C(F)(F)F)ccc1=O)NCCc1ccc(Cl)cc1Cl`: the inhibition is -0.73% (inactive). Same read-out and setting: the figure for `Cc1ccc(/C=C/C(=O)C2C(=O)c3ccccc3C2=O)cc1` is 13.3% (inactive); for `O=C(/C=C/c1ccccc1)C1C(=O)c2ccccc2C1=O` it is -1.46% (inactive); for `Cc1ccc(C)c(N2CCN(C(=O)C3CCCN(S(=O)(=O)c4c(C)noc4C)C3)CC2)c1` (stereo not drawn) it is -2.75% (inactive). `O=C(NCCC1=CCCCC1)c1ccc(Cl)c([N+](=O)[O-])c1`: the inhibition is 0% (inactive).

Regarding `O=C(O)c1ccc(NCCC2=CCCCC2)c([N+](=O)[O-])c1`, the inhibition is 5.44% (inactive). Take `Nc1c(C(=O)N/N=C/c2ccccc2)cnn1-c1ccccc1`: the inhibition is 1.53% (inactive).

Turning to `O=C(O)c1ccc(NS(=O)(=O)c2ccc3c(c2)OCCCO3)cc1`, the inhibition is -0.76% (inactive).

In the case of `CC(=O)c1ccc2c(c1)C1C=CCC1C(c1ccc(S(=O)(=O)N3CCOCC3)cc1)N2` (stereo not drawn), the inhibition is 11.6% (inactive). Same read-out and setting: the figure for `COc1cccc(NS(=O)(=O)c2ccc3c(c2)NC(=O)CC(=O)N3)c1` is -10.6% (inactive). The same measure, in the same setting: to `COc1cccc(NS(=O)(=O)c2ccc3c(c2)CC(=O)N3)c1` belongs -6.98% (inactive). On the same count and under the same terms, to `COC(=O)c1ccc(C2Nc3ccc(/C(C)=N/NC(=O)C(OC)c4ccccc4)cc3C3C=CCC32)cc1` (stereo not drawn) belongs -4.05% (inactive); to `COc1ccc(C(=O)N/N=C(\C)c2ccc3c(c2)C2C=CCC2C(c2ccccc2)N3)cc1` (stereo not drawn), 2.59% (inactive); to `COc1ccc(NS(=O)(=O)c2ccc(NS(=O)(=O)c3cccc(C(=O)O)c3)cc2)cc1`, 0% (inactive). Take `O=C(O)c1ccc2c(c1)C1C=CCC1C(c1cc3c(cc1Br)OCO3)N2` (stereo not drawn): the inhibition was 6.19% (inactive).

For the molecule `COc1ccc(CN2C3CCCC2CC(NC(=O)Nc2ccccc2)C3)cc1` (stereo not drawn), the inhibition was -8.9% (inactive). For `CCN(CC(=O)Nc1ccc2c(c1)OCCO2)S(=O)(=O)c1ccc(F)cc1`, the inhibition is -12.2% (inactive). As to `CCN(CC)S(=O)(=O)c1ccc(C(=O)NCCOC(=O)c2ccc(F)cc2F)cc1`, the inhibition was 8.01% (inactive). Consider `COc1ccccc1NS(=O)(=O)c1ccc2c(c1)OCCO2`, for which the inhibition is -2.93% (inactive).

Regarding `Cc1ccc(S(=O)(=O)N2CCCCC2)cc1C(=O)NCc1ccc(S(N)(=O)=O)cc1`, the inhibition was 4.65% (inactive). On the same count and under the same terms, to `COc1ccc(/C(O)=C2\C(=O)C(=O)N(CC3CCCO3)C2c2cc(OC)ccc2OC)cc1` (stereo not drawn) belongs -3.45% (inactive); to `O=C(NCCC1=CCCCC1)c1cnc2n(c1=O)CCS2`, 3.21% (inactive).

`COc1ccccc1C(=O)NC(=O)COC(=O)Cc1n[nH]c(=O)c2ccccc12`: the inhibition is 3.6% (inactive). The same measure, in the same setting: the figure for `COc1ccc(NS(=O)(=O)c2cc([N+](=O)[O-])ccc2N/N=C\c2c(C)[nH]c3ccccc23)cc1` is -20.6% (inactive). As for `COc1ccc(S(=O)(=O)NCc2ccccn2)cc1Br`, the inhibition was 2.64% (inactive). Moreover, under setting [1], the inhibition came out at 3.33%. For the molecule `N#CC1=C(Nc2ccccc2Cl)SC(c2ccccc2O)NC1=O` (stereo not drawn), the inhibition was -11.1% (inactive). Still for that read-out and setting: to `CSC1=C(C#N)C(=O)NC(c2ccc(Cl)cc2)S1` (stereo not drawn) belongs -3.83% (inactive). As for `Cc1c([N+](=O)[O-])cc(N2C(=O)C=CC2=O)cc1[N+](=O)[O-]`, the inhibition is 8.16% (inactive). `Cc1cc(N2C(=O)C=CC2=O)c([N+](=O)[O-])cc1C`: the inhibition was -13.6% (inactive). As for `COc1ccc(-c2ccc(NS(=O)(=O)c3ccc([N+](=O)[O-])cc3)cc2)nn1`, the inhibition is 5.43% (inactive). With `COc1ccc(-n2nc(C(=O)NCC(=O)NCC3CCCO3)c3ccccc3c2=O)cc1` (stereo not drawn), the inhibition was -4.8% (inactive). The inhibition under setting [1] was -2.44%. For the molecule `Cc1ccc(C2(C(F)(F)F)NC(=O)N3N=C4CCCCCN4C3=C2C#N)cc1` (stereo not drawn), the inhibition is 7.4% (inactive). In the case of `COc1ccc(/C=C2\SC(=S)N(CCCC(=O)Nc3ccccc3C(=O)O)C2=O)cc1OC`, the inhibition is -34.8% (inactive). For the molecule `CCc1ccc(/C=C2\SC(=S)N(CCCC(=O)Nc3ccc(C(=O)O)cc3)C2=O)cc1`, the inhibition is 17.8% (inactive). On to `COc1ccc(/C=C2/SC(=S)N(CCCC(=O)Nc3ccccc3C(=O)O)C2=O)cc1`, for which the inhibition was 12.5% (inactive).

Turning to `Cc1ccc(/C=C2\SC(=S)N(CCCC(=O)Nc3ccccc3C(=O)O)C2=O)cc1`, the inhibition is 15.4% (inactive). As to `COc1ccc(/C=C2\SC(=S)N(CCC(=O)Nc3ccccc3C(=O)O)C2=O)cc1`, the inhibition is -2.62% (inactive). The same measure, in the same setting: to `CCOc1ccc(/C=C2/SC(=S)N(CCC(=O)Nc3ccc(C(=O)O)cc3)C2=O)cc1` belongs -7.39% (inactive); to `COc1ccc(CNC(=O)COC(=O)C(CCSC)NC(=O)c2ccco2)cc1OC` (stereo not drawn), 0% (inactive); to `O=C(c1cc(C2CC2)nn1-c1ccccc1)N1CCN(Cc2ccccc2F)CC1`, -3.6% (inactive). Same read-out and setting: to `Cc1cc(C(=O)COC(=O)c2n[nH]c(=O)c3ccccc23)c(C)n1C(C)C` belongs -4.04% (inactive). `CCOc1ccc(N(CC(=O)NC2CCCCC2C)S(=O)(=O)c2c(C)noc2C)cc1` (stereo not drawn): the inhibition is -4.39% (inactive). Still for that read-out and setting: to `O=C1C(=NO)CCCc2ccccc21` belongs -3.23% (inactive); to `O=C1/C(=N\O)Cc2ccccc21`, -5.15% (inactive); to `O=C(O)CC1SC(N/N=C/c2ccc(Br)cc2)NC1=O` (stereo not drawn), 3.06% (inactive).

For `COc1ccc(OC)c(S(=O)(=O)N(C)CC(=O)N2CCCCC2)c1`, the inhibition was -7.78% (inactive). Regarding `CC(C)C1C(=O)N(Cc2cn(CCC3OCCO3)nn2)CCS(=O)(=O)N1Cc1ccc(-c2ccc(Cl)c(Cl)c2)cc1` (stereo not drawn), the inhibition was -2.32% (inactive).

For the molecule `Oc1c(Br)cc(Br)cc1/C=N/n1c(-c2ccccc2)n[nH]c1=S`, the inhibition was -12.7% (inactive). On the same count and under the same terms, to `Oc1ccc(/C=N/n2c(-c3ccccc3)n[nH]c2=S)cc1Br` belongs 13.5% (inactive). `CN=c1scc(C)n1/N=C/c1cc(Br)c(O)c(Br)c1`: the inhibition is -1.49% (inactive).

Regarding `Cc1c(Br)c(O)c(Br)c(O)c1/C=N/n1c(-c2ccccc2)n[nH]c1=S`, the inhibition was 21.5% (inactive). On the same count and under the same terms, the figure for `COc1ccccc1N1C(=O)CC(N2CCN(c3ccc(F)cc3)CC2)C1=O` (stereo not drawn) is -6.31% (inactive).

Take `O=C(CN(Cc1ccccc1Cl)C(=O)c1csnn1)NCc1ccc2c(c1)OCO2`: the inhibition is -1.47% (inactive).

On to `Cc1ccc(-c2cn3nc(C)c(C)nc3n2)cc1`, for which the inhibition was -9.37% (inactive).

As for `Cc1nc2nc(-c3ccccc3)cn2nc1C`, the inhibition is -1.38% (inactive). On the same count and under the same terms, the figure for `COc1ccc(C(=O)N(CC(=O)NC(C)(C)C)c2ccc3c(c2)OCCO3)cc1OC` is -3.24% (inactive). For `Cn1c(-c2ccccc2)cc(=NNS(C)(=O)=O)c2cc(S(=O)(=O)O)ccc21`, the inhibition is 7.43% (inactive). The same measure, in the same setting: the figure for `Oc1ccc2ccccc2c1CN1CCCCC1` is -0.78% (inactive); for `Oc1ccc(CN2CCCCC2)nc1-c1ccccc1` it is -3.27% (inactive); for `c1ccc(-c2ccc(-c3csnn3)cc2)cc1` it is 0.69% (inactive). On the same count and under the same terms, the figure for `CCOC(=O)c1ccccc1NS(=O)(=O)c1ccc(OCC)cc1` is -6.45% (inactive); for `COc1ccc(S(=O)(=O)Nc2ccc(O)c3ccccc23)cc1` it is 70.6% (inactive). On the same count and under the same terms, to `CCOc1ccc(S(=O)(=O)Nc2ccccc2SC)cc1` belongs 6.41% (inactive); to `COc1ccc(S(=O)(=O)c2c(C)c(NS(=O)(=O)c3ccccc3)cc(C)c2O)cc1`, -5.22% (inactive). Regarding `CC1(c2ccc(Cl)cc2)NC(=O)N(CC(=O)NCCC2=CCCCC2)C1=O` (stereo not drawn), the inhibition is -2.9% (inactive). For `COc1ccc(-n2c(=S)[nH]c3cc(C(=O)Nc4cc(C(N)=O)ccc4OC)ccc3c2=O)c(OC)c1`, the inhibition is -13.4% (inactive).

`COc1cc(N)c(Cl)cc1C(=O)OCC(=O)NC1CCCC1`: the inhibition was -6.23% (inactive).

`CC(C)c1ccc(NC2CCCN(C(=O)CN3CCCC3=O)C2)cc1` (stereo not drawn): the inhibition was -7.87% (inactive). Turning to `C=CCNC(=S)NNC(=O)c1csc(C)c1CC`, the inhibition is 2.43% (inactive). Still for that read-out and setting: to `CCOc1ccc(NC(=O)CN(C)C(=O)C2=COCCO2)cc1OCC` belongs -3.6% (inactive); to `Nc1ccccc1Sc1ccc(C(=O)c2ccccc2C(=O)O)cc1[N+](=O)[O-]`, 17.6% (inactive); to `CC(=O)c1ccc(Sc2ccccc2)c([N+](=O)[O-])c1`, 3.06% (inactive).

With `Cc1ccc(C(=O)c2c[nH]cc2-c2ccccc2)cc1`, the inhibition is -3.21% (inactive).

For `O=C(c1ccccc1)c1coc2c1C(=O)c1ccccc1C2=O`, the inhibition is 6.1% (inactive).

On to `O=C1c2ccccc2C(=O)c2c1oc(C(F)(F)F)c2C(=O)c1ccccc1`, for which the inhibition was -2.07% (inactive). For `Cc1ccc(C(=O)c2coc3ccc(O)cc23)cc1`, the inhibition was 2.6% (inactive).

Take `COc1ccc(C(=O)c2c(C(F)(F)F)oc3c2C(=O)c2ccccc2C3=O)cc1`: the inhibition was 9.03% (inactive).

In the case of `Cc1oc2c(c1C(=O)c1ccc(Cl)cc1)C(=O)C(=O)c1ccccc1-2`, the inhibition is 28% (inactive).

For the molecule `COc1ccc(C(=O)c2coc(-c3ccccc3C(=O)O)c2C(=O)O)cc1`, the inhibition is 2.56% (inactive). Same read-out and setting: the figure for `Cc1ccc(C(=O)c2c(C)oc3c2C(=O)C(=O)c2ccccc2-3)cc1` is 21.1% (inactive). In the case of `CN1CCN(CCCNC(=O)Cn2ncc3c4ccccc4n(C)c3c2=O)CC1`, the inhibition was -0.7% (inactive). Turning to `CCOc1ccc(C(=O)Nc2cccc(NC(=O)c3cccs3)c2)cc1[N+](=O)[O-]`, the inhibition was -6.19% (inactive). For the molecule `COc1cc(OC)cc(C(=O)NCCCNC(=O)c2cccnc2)c1`, the inhibition is -1.78% (inactive). Turning to `Cc1nc(N2CCOCC2)[nH]c(=O)c1CCC(C)C`, the inhibition is -3.29% (inactive). Still for that read-out and setting: the figure for `CC(=C\C(=O)O)/C(=C\c1cccc2ccccc12)C(=O)O` is -1.16% (inactive).

The term inhibition denotes the relative decrease from the control value, in per cent.
